Active and inactive are the calls of the source. The calls were made as follows: active = hit-call score of the fitted dose curve at least 0.9, where 1 is the maximum; inactive = score below 0.9.

Read-out in this assay: CD40, CD40 (gene 958)
The assay can be described thus: BSK_SAg_CD40: BioMAP Diversity Plus: SAg Assay for CD40 Biomarker Activity (AID 2283088). The conditions noted are these: primary human HUVEC with PBMC; actives raise or lower the signal. The protocol: BSK_SAg is a cell-based, multiplexed-readout assay that uses umbilical vein endothelium and peripheral blood mononuclear cells, a human vascular primary cell co-culture, with measurements taken at 24 hours after chemical dosing in a 96-well plate.BSK_SAg_CD40 is one of 10 assay component(s) measured or calculated from the BSK_SAg assay. It is designed to make measurements of enzyme-linked immunosorbent assay, a form of binding reporter, as detected with fluorescence intensity signals by Enzyme-linked immunosorbent assay technology.Data from the assay component BSK_SAg_CD40 was analyzed into 1 assay endpoint. This assay endpoint, BSK_SAg_CD40, was analyzed with bidirectional fitting relative to DMSO as the negative control and baseline of activity. Using a type of binding reporter, gain or loss-of-signal activity can be used to understand changes in the signaling as they relate to the gene CD40. Furthermore, this assay endpoint can be referred to as a primary readout, because this assay has produced multiple assay endpoints where this one serves a signaling function. To generalize the intended target to other relatable targets, this assay endpoint is annotated to the cytokine intended target family, where the subfamily is inflammatory factor.
The levels of cell surface (or secreted, indicated by the prefix "s") biomarker endpoints were measured by ELISA. Overt cytotoxicity to cells in confluent adherent cultures (all systems other than the BT system) was assessed by measuring total protein levels using sulforhodamine B (SRB) staining in parallel cultures at the time of biomarker measurements, indicated as SRB endpoints. For proliferation assays for adherent cell types, individual cell types are cultured at sub-confluence and relative cell numbers quantified by SRB staining at time points optimized for each system (48 h: 3C and CASM3C systems; 72 h: BT and HDF3CGF systems; 96 h: SAg system). SRB was performed by staining cells with 0.1% SRB after fixation with 10% TCA and reading wells at 560 nm.Viability and proliferation of PBMC (T cells) was quantified by Alamar Blue reduction for the SAg and BT systems. For PBMC viability (referred to as PBMC Cytotoxicity within the assay endpoint names), cells were plated (75,000/well in a 96-well plate) and then chemical samples added for 1 h before addition of activators, SEB and TSST-1 (20 ng/mL final concentration each). Cells were incubated for 90 h. Then, Alamar Blue (20 uL/well) (Invitrogen, Cat DAL1100) was added for 6 h, and the plates were read with a fluorescence microplate reader at 546/580 nm (excitation/emission). For PBMC proliferation, cells were plated and activated as above but incubated for only 16 h prior to addition of Alamar Blue. Plates were read after 6 h.
As a reminder, the AC50 is the midpoint of the concentration-response curve, whichever way the signal moves. With `CN(C)CCCN1c2ccccc2Sc2ccc(Cl)cc21`, the AC50 was 29.5 µM (active).

As to `COC(=O)CCCC(=O)OC`, the outcome was inactive.

For `CCCC(=O)O`, the result was inactive.

As to `O=Cc1ccccc1C=O`, the result was inactive.

`C/C=C/C=C/C(=O)O`: the result was inactive.

For `COc1ccc(OC(F)(F)F)cc1CN[C@H]1CCCN[C@H]1c1ccccc1`, the result was inactive.

Take `O=[Si]=O`: the outcome was inactive.

Turning to `CC(C)NCC(O)c1ccc(O)c(O)c1` (stereo not given), the outcome was inactive.

With `CCCCC(CC)CO` (stereo not given), the outcome was inactive.

As for `CC(C)c1cccc(C(C)C)c1`, the outcome was inactive.

Consider `CC(=O)O`, for which the result was inactive.

Consider `Cc1ccc(-c2cc(C(F)(F)F)nn2-c2ccc(S(N)(=O)=O)cc2)cc1`, for which the AC50 was 27.3 µM (active).

Take `CO[C@@H]1COCC[C@@H]1N[C@@H]1CC[C@@](C(=O)N2CCc3ncc(C(F)(F)F)cc3C2)(C(C)C)C1`: the result was inactive.

In the case of `O=C1OC(c2ccc(O)cc2)(c2ccc(O)cc2)c2ccccc21`, the AC50 was 29 µM (active).

Regarding `C/C=C/c1ccc(OC)cc1`, the outcome was inactive.

On to `NC(=Nc1ccccc1)Nc1ccccc1`, for which the outcome was inactive.

Turning to `NCCOCCOCCN`, the result was inactive.

`CC(C)(C)c1ccccc1`: the result was inactive.

Take `CC(C)c1cccc(C(C)C)c1NC(=O)NS(=O)(=O)c1cc(C(C)(C)O)co1`: the result was inactive.

Regarding `Nc1nc(=S)c2[nH]cnc2[nH]1`, the outcome was inactive.

`Cn1cnc2c1c(=O)[nH]c(=O)n2C`: the result was inactive.

For the compound `O=C1NC(=O)C(c2ccccc2)(c2ccccc2)N1`, the result was inactive.

For the compound `CC(=O)OC1CC(C)OC(C)O1` (stereo not given), the outcome was inactive.

For `CN(C)C(=O)NC1(c2ccccc2)CCN(CCC[C@]2(c3ccc(Cl)c(Cl)c3)CCCN(C(=O)c3ccccc3)C2)CC1`, the outcome was inactive.

Consider `CN(C)C(=O)NC1(c2ccccc2)CCN(CC[C@@]2(c3ccc(F)c(F)c3)CN(C(=O)c3ccccc3)CCO2)CC1`, for which the outcome was inactive.

`O=C1CCCCC1`: the outcome was inactive.

`COC(=O)[C@H]1[C@H]2C[C@@H]3c4[nH]c5cc(OC)ccc5c4CCN3C[C@H]2C[C@@H](OC(=O)c2cc(OC)c(OC)c(OC)c2)[C@@H]1OC`: the AC50 was 26.6 µM (active).

Take `NC1CCCCC1`: the result was inactive.

As to `CC(COCC(C)OC(=O)c1ccccc1)OC(=O)c1ccccc1` (stereo not given), the outcome was inactive.

For the compound `CC1(C)C(=O)NC(=O)N1CO`, the outcome was inactive.

Regarding `CC(=O)S[C@H](C(=O)N[C@H]1Cc2ccccc2[C@H]2CCC[C@@H](C(=O)O)N2C1=O)C(C)C`, the result was inactive.

For `O=C(NS(=O)(=O)/C=C/c1cccs1)c1ccc(F)cc1Br`, the AC50 is 3.97 µM (active).

Turning to `CC(=O)[C@@]1(O)CC[C@H]2[C@@H]3CCC4=CC(=O)CC[C@]4(C)[C@H]3CC[C@@]21C`, the result was inactive.

On to `c1ccc2occc2c1`, for which the result was inactive.

With `N[C@@H](Cc1c[nH]c2ccccc12)C(=O)O`, the outcome was inactive.

Take `O=C(N[C@@H](c1ccccc1)[C@@H]1CCCCN1)c1cccc(C(F)(F)F)c1Cl`: the AC50 was 20 µM (active).

With `CCCCCCC(CCCCCCCCCCC(=O)OCC(COC(C)=O)OC(C)=O)OC(C)=O` (stereo not given), the outcome was inactive.

Turning to `Cc1c(C)c2c(c(C)c1O)CCC(C)(COc1ccc(CC3SC(=O)NC3=O)cc1)O2` (stereo not given), the AC50 is 14.9 µM (active).

As for `O=NO`, the result was inactive.

`CC(=O)OCC(COC(C)=O)OC(C)=O`: the outcome was inactive.

Source of the values: PubChem BioAssay (EPA / NIEHS).
